PubChem BioAssay AID1159580 (chemical genetic matrix, 2015)
Where “and” joins values, the source holds several entries; their conditions need not be identical. Equal values may be shown once. Among all 5,500 compounds or so, about 2,000 (36%) were called active. Another 18% or so got no clear call; they are omitted. Cut-off read from the data, not from the text of the source: active = normalized growth mostly below about 0.91 (no sharp cut-off); inconclusive = no clear call, values can overlap the other calls; inactive = mostly above about 0.92. This is one part of the list.

Assay: chemical genetic growth profiling, strain panel (AID 1159580);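 note: tested at 20 µM; growth read once vehicle control cultures reached saturation at 30 °C; 1 = growth at the plate median or of vehicle wells; lower values mean less growth of the strain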
Details: growth OD

Measured: normalized growth

NCCS
inactive: S. cerevisiae deletion strains, locus YJR075W, strain HOC1, active compounds read low 1.01 | S. cerevisiae deletion strains, locus YKL009W, strain mrt4, active compounds read low 0.998 | S. cerevisiae deletion strains, locus YKL068W, active compounds read low 1 | S. cerevisiae deletion strains, locus YKL085W, strain MDH1 (second series), active compounds read low 1.01 | S. cerevisiae deletion strains, locus YKL085W, strain MDH1, active compounds read low 1.01 | S. cerevisiae deletion strains, locus YKL160W, strain elf1, active compounds read low 0.986 | S. cerevisiae deletion strains, locus YKL190W, strain CNB1, active compounds read low 1.01 | S. cerevisiae deletion strains, locus YKR001C, strain vps1, active compounds read low 1.01 | S. cerevisiae deletion strains, locus YKR026C, strain gcn3, active compounds read low 0.947 | S. cerevisiae deletion strains, locus YKR091W, strain srl3, active compounds read low 0.991 | S. cerevisiae deletion strains, locus YLL001W, strain dnm1, active compounds read low 1 | S. cerevisiae deletion strains, locus YLL026W, active compounds read low 0.996 | S. cerevisiae deletion strains, locus YLL041C, strain sdh2, active compounds read low 0.998 | S. cerevisiae deletion strains, locus YLR027C, strain aat2, active compounds read low 0.984 | S. cerevisiae deletion strains, locus YLR039C, strain RIC1, active compounds read low 1.05 | S. cerevisiae deletion strains, locus YLR058C, strain SHM2, active compounds read low 1.02 | S. cerevisiae deletion strains, locus YLR102C, strain apc9, active compounds read low 1.01 | S. cerevisiae deletion strains, locus YLR113W, strain HOG1, active compounds read low 0.996 | S. cerevisiae deletion strains, locus YLR221C, strain rsa3, active compounds read low 0.992 | S. cerevisiae deletion strains, locus YLR258W, strain gsy2, active compounds read low 0.998 | S. cerevisiae deletion strains, locus YLR262C, strain YPT6 (second series), active compounds read low 0.953 | S. cerevisiae deletion strains, locus YLR262C, strain YPT6, active compounds read low 1.03 | S. cerevisiae deletion strains, locus YLR268W, strain sec22, active compounds read low 1.01 | S. cerevisiae deletion strains, locus YLR320W, strain mms22, active compounds read low 0.985 | S. cerevisiae deletion strains, locus YLR330W, strain CHS5, active compounds read low 1.01 | S. cerevisiae deletion strains, locus YLR342W, strain FKS1 (second series), active compounds read low 1.04 | S. cerevisiae deletion strains, locus YLR342W, strain FKS1, active compounds read low 0.969 | S. cerevisiae deletion strains, locus YLR357W, strain rsc2, active compounds read low 0.962 | S. cerevisiae deletion strains, locus YLR370C, strain arc18, active compounds read low 0.989 | S. cerevisiae deletion strains, locus YLR371W, strain rom2, active compounds read low 1.02 | S. cerevisiae deletion strains, locus YLR384C, strain iki3, active compounds read low 0.999 | S. cerevisiae deletion strains, locus YLR418C, strain cdc73, active compounds read low 1.03 | S. cerevisiae deletion strains, locus YML016C, strain PPZ1, active compounds read low 1.02 | S. cerevisiae deletion strains, locus YML032C, strain rad52, active compounds read low 1.02 | S. cerevisiae deletion strains, locus YML120C, strain ndi1, active compounds read low 0.988 | S. cerevisiae deletion strains, locus YML124C, strain tub3, active compounds read low 1.02 | S. cerevisiae deletion strains, locus YMR058W, strain fet3, active compounds read low 0.985 | S. cerevisiae deletion strains, locus YMR078C, strain ctf18, active compounds read low 1.01 | S. cerevisiae deletion strains, locus YMR125W, strain sto1, active compounds read low 0.968 | S. cerevisiae deletion strains, locus YMR129W, active compounds read low 1.01 | S. cerevisiae deletion strains, locus YMR205C, strain PFK2, active compounds read low 0.983 | S. cerevisiae deletion strains, locus YMR223W, strain ubp8, active compounds read low 1.01 | S. cerevisiae deletion strains, locus YMR231W, strain pep5, active compounds read low 0.999 | S. cerevisiae deletion strains, locus YMR263W, strain SAP30, active compounds read low 1.01 and 0.99 | S. cerevisiae deletion strains, locus YMR307W, strain GAS1, active compounds read low 1.02 | S. cerevisiae deletion strains, locus YNL067W, strain RPL9B, active compounds read low 1.01 | S. cerevisiae deletion strains, locus YNL071W, strain lat1, active compounds read low 0.956 | S. cerevisiae deletion strains, locus YNL128W, strain TEP1, active compounds read low 1.01 | S. cerevisiae deletion strains, locus YNL153C, strain GIM3, active compounds read low 1.01 | S. cerevisiae deletion strains, locus YNL175C, strain NOP13, active compounds read low 1 | S. cerevisiae deletion strains, locus YNL183C, strain NPR1, active compounds read low 0.981 | S. cerevisiae deletion strains, locus YNL197C, strain WHI3, active compounds read low 1.01 | S. cerevisiae deletion strains, locus YNL209W, strain ssb2, active compounds read low 0.989 | S. cerevisiae deletion strains, locus YNL224C, strain SQS1, active compounds read low 1 | S. cerevisiae deletion strains, locus YNL233W, strain BNI4, active compounds read low 1.02 | S. cerevisiae deletion strains, locus YNL248C, strain rpa49, active compounds read low 0.983 | S. cerevisiae deletion strains, locus YNL250W, strain rad50, active compounds read low 1.02 | S. cerevisiae deletion strains, locus YNL271C, strain bni1, active compounds read low 1.01 | S. cerevisiae deletion strains, locus YNL298W, strain CLA4, active compounds read low 1.03 | S. cerevisiae deletion strains, locus YNL307C, strain MCK1, active compounds read low 1.02 | S. cerevisiae deletion strains, locus YNL322C, strain KRE1 (second series), active compounds read low 0.979 | S. cerevisiae deletion strains, locus YNL322C, strain KRE1, active compounds read low 1.01 and 1.02 | S. cerevisiae deletion strains, locus YNR049C, strain mso1, active compounds read low 0.972 | S. cerevisiae deletion strains, locus YNR052C, strain pop2, active compounds read low 1.01 | S. cerevisiae deletion strains, locus YOL006C, strain TOP1, active compounds read low 1.04 | S. cerevisiae deletion strains, locus YOL012C, strain htz1 1.32 | S. cerevisiae deletion strains, locus YOL147C, strain pex11, active compounds read low 1.02 | S. cerevisiae deletion strains, locus YOR001W, strain rrp6, active compounds read low 0.992 | S. cerevisiae deletion strains, locus YOR061W, strain CKA2, active compounds read low 1.02 | S. cerevisiae deletion strains, locus YOR069W, strain VPS5, active compounds read low 1.01 | S. cerevisiae deletion strains, locus YOR070C, strain gyp1, active compounds read low 0.982 | S. cerevisiae deletion strains, locus YOR080W, strain dia2, active compounds read low 0.984 | S. cerevisiae deletion strains, locus YOR083W, strain WHI5 (second series), active compounds read low 1.02 | S. cerevisiae deletion strains, locus YOR083W, strain WHI5, active compounds read low 0.983 | S. cerevisiae deletion strains, locus YOR106W, strain vam3, active compounds read low 0.969 | S. cerevisiae deletion strains, locus YOR136W, strain idh2, active compounds read low 1.02 | S. cerevisiae deletion strains, locus YOR144C, strain elg1, active compounds read low 1.02 | S. cerevisiae deletion strains, locus YOR184W, strain ser1, active compounds read low 0.999 | S. cerevisiae deletion strains, locus YOR231W, strain MKK1, active compounds read low 1.02 | S. cerevisiae deletion strains, locus YOR265W, strain rbl2, active compounds read low 0.997 | S. cerevisiae deletion strains, locus YOR270C, strain vph1, active compounds read low 0.995 | S. cerevisiae deletion strains, locus YOR290C, strain snf2, active compounds read low 0.982 | S. cerevisiae deletion strains, locus YOR316C, strain cot1, active compounds read low 1.02 | S. cerevisiae deletion strains, locus YPL051W, strain arl3, active compounds read low 1 | S. cerevisiae deletion strains, locus YPL055C, strain LGE1, active compounds read low 1.01 | S. cerevisiae deletion strains, locus YPL078C, strain atp4, active compounds read low 0.988 | S. cerevisiae deletion strains, locus YPL106C, strain sse1, active compounds read low 0.957 | S. cerevisiae deletion strains, locus YPL240C, strain hsp82, active compounds read low 0.992 | S. cerevisiae deletion strains, locus YPL241C, strain CIN2, active compounds read low 1.01 and 1 | S. cerevisiae deletion strains, locus YPL256C, strain CLN2, active compounds read low 1.08 | S. cerevisiae deletion strains, locus YPR119W, strain clb2, active compounds read low 1.01 | S. cerevisiae deletion strains, locus YPR141C, strain kar3, active compounds read low 1.03 | S. cerevisiae deletion strains, locus YPR163C, strain tif3, active compounds read low 1.02 | S. cerevisiae deletion strains, locus YPR167C, strain met16, active compounds read low 1.01 | S. cerevisiae deletion strains, strain wtn01, active compounds read low 1.09 | S. cerevisiae strains, strain wild type, active compounds read low 1
